Seven compounds from PubChem BioAssay (NCATS) can be followed below.

SMILES strings stand for the structures. Unmarked numbers belong to inactive results. Records with an inconclusive call do not appear. Calls of active or inactive are those of the source. Unless noted, calls follow the shape of the full dose curve.

The nature of assay [1]: Primary qHTS for inhibitors of SARS-S pseudo-typed particle cell entry (AID 1479145). Also: nearly all actives have a fitted effect of over 45% in size. Also: potency is read from the fitted curve at half-maximal effect. As to activity change, negative = inhibition: series mostly up to about 57 µM; % is scaled to controls: 0 for no effect and ±100 for the full control effect. The following applies: outcome: dose series up to 57.1 µM unless noted. On the technique in general: In qHTS, concentration-response curves come from the screen itself.
Assay [2] in a line: Primary qHTS for Huh7 cytotoxicity: counterscreen for inhibitors of MERS-S pseudotyped particle cell entry (AID 1479147). As to activity change, negative = cytotoxicity: % is scaled to controls: 0 for no effect and ±100 for the full control effect. The following applies: outcome: dose series up to 57.1 µM unless noted.
Assay [3] in a line: Primary qHTS for Vero E6 cytotoxicity: counterscreen for inhibitors of SARS-S pseudo-typed particle cell entry (AID 1479150). As to activity change, negative = cytotoxicity: % is scaled to controls: 0 for no effect and ±100 for the full control effect. The following applies: outcome: dose series up to 57.1 µM unless noted.
A short description of assay [4]: Cytotoxicity counterscreen for inhibitors of SARS-CoV-2 cell entry (AID 1645845). Also: series mostly up to about 57 µM; % is scaled to controls: 0 for no effect and ±100 for the full control effect; nearly all actives have a fitted effect of over 50% in size. The following applies: outcome: dose series up to 57.1 µM unless noted. A digest of the protocol: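 48 h compound treatment (after 1 h preincubation), HEK293-ACE2 cells, 37 C/5% CO2; ATP luminescence endpoint; normalized to cell wells and media blanks.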
For orientation: The purpose of a counterscreen is to sort out artefacts and off-target activity.

Assay [5] in a line: Confirmatory qHTS to identify inhibitors of SARS-CoV-2 cell entry (AID 1645844). Also: potency is read from the fitted curve at half-maximal effect; nearly all actives have a fitted effect of over 45% in size. Put shortly:
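Luminescence from a luciferase reporter, read 48 hr after pseudotyped-particle addition, gives entry signal, normalised to spike-bearing PP wells and bald PP lacking fusion protein wells. Cells are Expi293F stably expressing human ACE2, compound-pretreated 1 hr.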

A short description of assay [6]: VSVG counterscreen qHTS to identify inhibitors of SARS-CoV-2 cell entry (AID 1645847). Also: potency is read from the fitted curve at half-maximal effect; nearly all actives have a fitted effect of over 65% in size. Put shortly:
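Luminescence read after 48 h infection at 37 C with VSV-G-pseudotyped MLV particles, following 1 h compound exposure of Expi293F cells stably expressing human ACE2; scaled between bald particle and VSV-G particle wells.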

For assay [7], the target named is Alpha-galactosidase (Coffea arabica) (UniProt Q42656). The experiment in a line: Counterscreen for Glucocerebrosidase Inhibitors: qHTS Assay for Coffee Bean alpha-Galactosidase at pH 4.5 (AID 957; active = well fitted curve in the direction sought with a large enough effect; an effect the other way counts as inactive or inconclusive;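 also: series mostly up to about 77 µM; plate controls were enzyme alone for no effect and no enzyme for full effect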). Put shortly:
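Green coffee bean enzyme (2 nM final) was incubated with compounds (0.7 nM to 77 uM) and 4-methylumbelliferyl alpha-D-galactopyranoside (80 uM final) in 50 mM citric acid, 0.005% Tween-20, pH 4.5, 20 min at room temperature; AC50 from Hill fits.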

For assay [8] the target is unchanged. Description: Counterscreen for Glucocerebrosidase Inhibitors: qHTS Assay for Coffee Bean alpha-Galactosidase at pH 5.9 (AID 998; active = well fitted curve in the direction sought with a large enough effect; an effect the other way counts as inactive or inconclusive;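 also: plate controls were uninhibited enzyme for no effect and no-enzyme basal signal for full effect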). A digest of the protocol:
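Compounds were titrated from 0.7 nM to 77 uM against green coffee bean alpha-galactosidase (2 nM) using 80 uM fluorogenic 4-methylumbelliferyl substrate. After 20 min at room temperature, reactions were stopped at pH 10 and read by fluorescence.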

Assay [9] in a line: Inducers of the Endoplasmic Reticulum Stress Response (ERSR) in human glioma: Validation (AID 504836; active = well fitted curve in the direction sought with a large enough effect; an effect the other way counts as inactive or inconclusive; also: 0% is about no effect). Put shortly:
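ERSR induction read as luciferase luminescence (Bright-Glo, 10 min at room temperature) in stably transfected human U87-MG glioma cells exposed to compounds for 16 h, using GRP78 as sensor.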

Sequence of Alpha-galactosidase (Coffea arabica) (Q42656 whole entry, looked up): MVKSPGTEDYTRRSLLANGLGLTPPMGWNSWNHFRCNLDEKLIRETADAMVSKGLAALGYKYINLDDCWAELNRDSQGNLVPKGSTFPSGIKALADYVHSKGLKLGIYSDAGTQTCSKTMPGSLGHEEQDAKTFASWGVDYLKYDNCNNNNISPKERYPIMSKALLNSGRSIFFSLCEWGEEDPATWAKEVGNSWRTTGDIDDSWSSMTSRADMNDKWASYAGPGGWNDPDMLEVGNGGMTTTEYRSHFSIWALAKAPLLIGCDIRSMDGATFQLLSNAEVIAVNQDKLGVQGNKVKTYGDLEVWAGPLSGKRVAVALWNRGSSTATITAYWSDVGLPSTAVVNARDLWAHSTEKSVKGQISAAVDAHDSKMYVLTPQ

Regarding `CC1(C)C(/C=C/C=C/C=C/C=C2/N(CCCCS(=O)(=O)O)c3ccc4ccccc4c3C2(C)C)=[N+](CCCCS(=O)(=O)[O-])c2ccc3ccccc3c21`, the Potency result in assay [1], in assay [2], in assay [3] and in assay [4] was “inactive” in each case.
As for `C=C1C/C(=C\C=C2/CCC[C@]3(C)[C@@H]([C@H](C)/C=C/C(C)C(C)C)CC[C@@H]23)[C@@H](O)C[C@@H]1O` (some centres undefined), the Potency result in [1], in assay [2] and in [3] was “inactive” each time. Also, the Potency was 0.541 µM (active) in assay [5] and 0.429 µM (active) in assay [6].
With `Nc1nc(Cl)nc2c1ncn2C1CC(O)C(CO)O1` (centres undefined), the Potency in [1] was 11.2 µM (active); in [5], 19.2 µM (active); in [6], 19.2 µM (active). The Potency result in assay [2], in assay [3] and in [4] was “inactive” each time.
On to `C=C1/C(=C\C=C2/CCC[C@]3(C)[C@@H]([C@H](C)CCCC(C)(C)O)CC[C@@H]23)C[C@@H](O)C[C@@H]1O`, for which the Potency entry in assay [1], in assay [2], in assay [3] and in assay [4] was “inactive” in each case.
On to `C=C1CC[C@H](O)CC1=C/C=C1\CCC[C@]2(C)[C@@H]([C@H](C)CCCC(C)(C)O)CC[C@@H]12`, for which the Potency entry in assay [1], in [2], in assay [3] and in [4] was “inactive” throughout.
Regarding `Cc1cc(N)c2ccccc2[n+]1CCCCCCCCCC[n+]1c(C)cc(N)c2ccccc21`, the compound was called inactive in assay [7], in [8] and in assay [9]. For the same compound, in assay [1], the activity change, negative = inhibition was -2.83% [at 11.4 µM]. Besides, the activity change, negative = cytotoxicity in assay [2] was 1.39% [at 11.4 µM]; in assay [3] it was -0.518% [at 11.4 µM]; in assay [4] it was -25.1% [at 11.3 µM].
Consider `CC(C)(O)CNc1nc(Nc2ccnc(C(F)(F)F)c2)nc(-c2cccc(C(F)(F)F)n2)n1`, for which the Potency entry in [1], in assay [2], in assay [3] and in [4] was “inactive” each time.
